Test systems include DU-145 prostate; K-562 leukemia; MALME-3M melanoma; MDA-MB-231 breast; RXF 393 renal; SF-268 CNS; SF-295 CNS; SF-539 CNS; UACC-257 melanoma; M14 melanoma.
Assay in all cases: NCI-60 one-dose screen, 48 h (100 = growth as untreated, 0 = no growth, -100 = all killed)
Holding throughout (settings): 10 µM unless noted

About 83,000 compounds went through this panel and 20% of them were active in at least one assay; those are over-represented in the sample as a whole.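 Note: values are percent growth. 100 is the growth of untreated cells, values between 100 and 0 indicate rising inhibition; between -100 and 0 indicates cell death.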 Unmarked numbers belong to inactive results. Active and inactive are the calls of the source. How the source made its calls: active means growth percent below 10; inactive means the rest.

These results are taken from PubChem BioAssay (NCI).

On to `COc1ccc(/C(C)=C(\c2ccc(OCCN3CCOCC3)cc2)c2ccc(OC(=O)Cc3ccccc3)cc2)cc1`, for which the growth was 102% in the assay on DU-145 prostate; 91% in the assay with K-562 leukemia; 104% with MALME-3M melanoma; 109% with MDA-MB-231 breast; 111% in the assay with RXF 393 renal; 100% in the assay with SF-268 CNS. The growth was 108% with SF-295 CNS, 112% with SF-539 CNS, 109% in the assay with UACC-257 melanoma and 104% in the assay with M14 melanoma.

Take `CC(=O)Nc1ccc(NC(=O)c2ccc([As](O)O)cc2)cc1`: the growth was 108% in the assay with DU-145 prostate; 33.1% in the assay with K-562 leukemia; 113% in the assay on MALME-3M melanoma; 88.3% in the assay with MDA-MB-231 breast; 47.6% in the assay on RXF 393 renal; 109% in the assay with SF-268 CNS. Further, the growth was 118% with SF-295 CNS, 88.8% with SF-539 CNS, 104% with UACC-257 melanoma and 101% in the assay on M14 melanoma.

Consider `CCCCCSC1C2C(=O)C(Br)=CC13CCNc1c(O)c4c5c(c13)=[N+]2CCC=5C=N4` (stereo not given), for which the growth is -100% (active) in the assay on DU-145 prostate; -32% (active) with K-562 leukemia; -99.5% (active) with MALME-3M melanoma; -7.12% (active) with MDA-MB-231 breast; -28.5% (active) in the assay on RXF 393 renal; -51.7% (active) in the assay with SF-268 CNS. Further, the growth in the assay with SF-295 CNS is 20.9%; with SF-539 CNS, -79.6% (active); in the assay on UACC-257 melanoma it was -79.6% (active); in the assay on M14 melanoma, -92.6% (active).

Turning to `O=[N+]([O-])c1cc(I)cc([N+](=O)[O-])c1`, the growth in the assay with DU-145 prostate is 105%; in the assay with K-562 leukemia, 97.9%; in the assay with MALME-3M melanoma it was 101%; in the assay with MDA-MB-231 breast it was 95.7%; in the assay with RXF 393 renal, 111%; with SF-268 CNS, 94.2%. Besides, the growth is 110% in the assay with SF-295 CNS, 101% in the assay on SF-539 CNS, 98% with UACC-257 melanoma and 98.8% with M14 melanoma.

In the case of `CC1=C2[C@@H](CC1)[C@]1(C)O[C@@](C(C)C)(C[C@H]1O)[C@H]2OC(=O)C1CC1c1ccccc1` (stereo not given in full), the growth was 106% with DU-145 prostate; 84.6% with K-562 leukemia; 92.2% with MALME-3M melanoma; 78.2% in the assay on MDA-MB-231 breast; 99.4% in the assay with RXF 393 renal; 86.1% in the assay on SF-268 CNS. For the same compound, the growth is 92.1% with SF-295 CNS, 94.6% in the assay with SF-539 CNS, 103% in the assay with UACC-257 melanoma and 90.9% in the assay with M14 melanoma.

As for `Fc1ccc(N2COOC3(OOC2)C2CC4CC(C2)CC3C4)cc1`, the growth is 90.8% in the assay on DU-145 prostate; 26.7% in the assay with K-562 leukemia; 106% with MALME-3M melanoma; 95.5% in the assay with MDA-MB-231 breast; 115% in the assay on RXF 393 renal; 91.5% in the assay with SF-268 CNS. In addition, the growth in the assay with SF-295 CNS was 87.5%; in the assay with SF-539 CNS, 82.5%; with UACC-257 melanoma it was 89.6%; in the assay with M14 melanoma, 89.5%.

`CC(=O)OC[C@]1(C)C=C2C(=O)[C@](C)(O)C3(CC3)C(C)=C2[C@H]1O`: the growth in the assay with DU-145 prostate was -19.4% (active); in the assay with K-562 leukemia it was 27.2%; in the assay with MALME-3M melanoma, -78.8% (active); in the assay with MDA-MB-231 breast it was -28.1% (active); with RXF 393 renal, -79.4% (active); with SF-268 CNS, -8.2% (active). Further, the growth is -19.3% (active) in the assay with SF-295 CNS, -68.9% (active) with SF-539 CNS, -28.9% (active) in the assay on UACC-257 melanoma and -66.9% (active) in the assay on M14 melanoma.

For the compound `CC[CH2][Sn]([Cl])([Cl])[CH2]CC`, the growth with DU-145 prostate is 106%; with K-562 leukemia, 30.6%; with MALME-3M melanoma it was 21%; in the assay on MDA-MB-231 breast it was 81.6%; in the assay with RXF 393 renal it was 51.1%; in the assay on SF-268 CNS, 83.2%. Besides, the growth was 96.1% in the assay on SF-295 CNS, 80.4% in the assay on SF-539 CNS, 67% with UACC-257 melanoma and 83.4% in the assay on M14 melanoma.

With `CC[C@H](C)[C@H](NC(=O)[C@H]1CCCCN1C)C(=O)N(C)[C@H](C[C@@H](OC(C)=O)c1nc(C(=O)N[C@@H](Cc2ccccc2)C[C@H](C)C(=O)OC)cs1)C(C)C`, the growth with DU-145 prostate is 1.75% (active); with K-562 leukemia, 4.21% (active); in the assay on MALME-3M melanoma, 65.5%; in the assay on MDA-MB-231 breast it was 19.5%; with RXF 393 renal, 38.1%; in the assay on SF-268 CNS, 31.2%. Also, the growth in the assay on SF-295 CNS was 2.06% (active); in the assay on SF-539 CNS, -11.3% (active); in the assay on UACC-257 melanoma, 52.9%; with M14 melanoma, 3.87% (active).

For the compound `CC[C@@H]1[C@@H](C)O[C@@](O)([C@@H](C)[C@H](O)[C@H](C)[C@H]2OC(=O)/C=C/C=C/[C@H](C)[C@@H]([C@@H](C)[C@@H](O)[C@H](C)[C@@]3(O)C[C@@H](O[C@H]4C[C@@H](O)[C@H](O)C(C)O4)[C@H](CC)[C@@H](C)O3)OC(=O)/C=C/C=C/[C@@H]2C)C[C@H]1O[C@@H]1C[C@@H](O)[C@H](O)C(C)O1` (stereo not given in full), the growth in the assay on DU-145 prostate is -97.5% (active); in the assay on K-562 leukemia, -71.6% (active); in the assay with MALME-3M melanoma it was -97% (active); with MDA-MB-231 breast it was -68.3% (active); in the assay with RXF 393 renal, -96.7% (active); in the assay on SF-268 CNS, -86.3% (active). In addition, the growth in the assay with SF-295 CNS is -86.5% (active); in the assay on SF-539 CNS, -96.8% (active); in the assay with UACC-257 melanoma it was -89.5% (active); with M14 melanoma, -83.9% (active).

As to `C=CCn1cc(C=C2C(=O)N(C)C(=O)N(C)C2=O)c2ccccc21`, the growth was 108% in the assay with DU-145 prostate; 108% with K-562 leukemia; 97.4% in the assay on MALME-3M melanoma; 88.4% in the assay with MDA-MB-231 breast; 89.9% in the assay on RXF 393 renal; 97.8% in the assay with SF-268 CNS. Besides, the growth with SF-295 CNS is 66.4%; in the assay on SF-539 CNS, 102%; in the assay with UACC-257 melanoma, 94.4%; in the assay with M14 melanoma, 88.9%.

With `CCOC(=O)N[C@H]1CCc2c(Br)c(OC)c(OC)c(OC)c2-c2ccc(SC)c(=O)cc21`, the growth in the assay on DU-145 prostate is -19.5% (active); in the assay with K-562 leukemia, 5.89% (active); in the assay on MALME-3M melanoma it was 35.1%; in the assay with MDA-MB-231 breast it was -7.24% (active); with RXF 393 renal, 12.8%; in the assay on SF-268 CNS, 17.5%. In addition, the growth is 10.8% in the assay with SF-295 CNS, -31.9% (active) in the assay on SF-539 CNS, 67.5% in the assay with UACC-257 melanoma and 0.572% (active) in the assay with M14 melanoma.
